Pf growth 96h: P. falciparum growth inhibition at 96 hour, primary screen for plastid delayed-death inhibitors; P. falciparum luciferase reporter growth, 96 h; Potency, µM (doses to about 28.7 µM), for the others: at the top dose activity change, negative = inhibition, actives largely listed as inhibitors; 320,000 compounds, 6.9% hits; AID 504834; note: % is set by controls: 0 for no effect and ±100 for the full control effect
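P. falciparum expressing integrated firefly luciferase grown in erythrocytes (2% hematocrit, 0.05% parasitemia final) with compounds for 96 hours at 37 C, 5% CO2. Growth inhibition read as loss of luminescence after adding luciferase detection reagent.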
Pf growth 48h: inhibits P. falciparum growth in the first generation, 48 h; P. falciparum luciferase growth in erythrocytes, 48 h; Potency, µM (top dose mostly 28.7 µM), for the others: at the top dose activity change, negative = inhibition, hits mostly inhibitors; 310,000 compounds, 5.9% hits; AID 504832; note: % is set by controls: 0 for no effect and ±100 for the full control effect
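Erythrocytes infected with P. falciparum carrying an integrated firefly luciferase reporter (2% hematocrit, 0.1% parasitemia final) were exposed to compounds in RPMI 1640 with 0.5% Albumax at 37 C, 5% CO2. Growth inhibition was scored as reduced luminescence.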
SARS PLpro yeast: inhibitors of SARS-CoV papain-like protease in yeast | S. cerevisiae expressing SARS-CoV PLpro, growth rescue | Potency, µM (highest dose often 32.9 µM), for inactives: top-dose activity, positive = growth rescue, most hits filed as activators | 330,000 compounds, 0.19% hits; calls by dose curve; note: 0% is about no effect; nearly all actives have a fitted effect of over 55% in size
Sm TGR inh: inhibitors of Schistosoma mansoni thioredoxin glutathione reductase | Potency, µM (top dose mostly 114 µM), without a hit: at the top dose activity change, negative = inhibition, actives largely listed as inhibitors | Q962Y6 | purified TGR, DTNB reduction, TNB absorbance 405 nm | 360,000 compounds, 3% hits; note: % is set by controls: 0 for no effect and ±100 for the full control effect; nearly all actives have a fitted effect of over 60% in size
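Kinetic colorimetric format: TGR-catalysed, NADPH-driven DTNB reduction monitored via TNB absorbance. Enzyme dispensed at 20 nM; compound exposure 15 min at room temperature before reaction start.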
* hit, by the source's call; ? = inconclusive; · = no result shown; [ ] = remark or other dose. Shown are actives, neighbours in structure and some others; about 12% of the full set was active somewhere. Unless noted, calls come from the whole dose curve; as a rule, active = well fitted curve in the direction sought with a large enough effect; inconclusive = small, poorly fitted or top-dose-only effect, or another doubt; inactive = no such curve, though single readings can be large; an effect the other way counts as inactive or inconclusive. Potency is the fitted concentration of half-maximal effect.

SMILES	Pf growth 96h	Pf growth 48h	SARS PLpro yeast	Sm TGR inh
CCn1cc(/C=C(\NC(=O)c2ccc(OC)cc2)C(=O)N2CCOCC2)c2ccccc21	?	?	-4%	0%
O=C(CN1CCN(Cc2ccc(F)cc2Cl)S1(=O)=O)Nc1ccc(F)cc1	·	·	·	6%
COC(=O)c1c(C)[nH]c(C(=O)C(C)OC(=O)C2CC2)c1C (stereo not drawn)	41%	?	-7%	4%
Cn1c(=O)c2ccccc2n(Cc2cccc(F)c2)c1=O	?	5%	-1%	-27%
Cc1c(Cl)cccc1NC(=O)Cn1c(=O)nc(-c2ccccc2)c2ccccc21	·	·	·	2%
Cc1[nH]c2ccccc2c1/C=N/NC(N)=S	?	30%	0%	-5%
Cn1c(N)c(C(=O)COC(=O)/C=C/c2cccc(Br)c2)c(=O)n(C)c1=O	-112%	13µM*	-5%	-8%
COc1ccc(-c2nnc(NC(=O)c3ccccc3[N+](=O)[O-])s2)c(OC)c1	6%	-2%	-1%	7%
Cc1ccc(NCc2ccc(O)c3ncccc23)cc1	16%	-17%	-5%	?
COc1ccc(NC(=O)CN2CCC(NC(=O)c3ccco3)CC2)c([N+](=O)[O-])c1	-17%	?	1%	-8%
CN(CC(=O)Nc1ccccc1Cl)C(=O)COC(=O)c1ccc(-c2ccc(O)cc2)cc1	·	·	4%	·
COc1ccc(Nc2nnc(-c3ccccc3)c3ccccc23)cc1C(=O)N1CCCCC1	1.2µM*	9.3µM*	-5%	-5%
O=C1ON=C(c2ccccc2)/C1=C/c1ccc(O)c(O)c1	1%	8%[0.00184 µM]	1%	5µM*
CN(c1ccccc1)S(=O)(=O)c1cccc(NC(=O)CC(C)(C)C)c1	12µM*	-17%	16%	-19%
COc1ccccc1NC(=O)c1c(NCc2ccc(C)o2)sc2c1CCCCC2	·	·	·	2µM*
[O-][N+]1=C(c2cccs2)CN(O)C1	1.7µM*	-1%	10%	-2%
COc1ccc(N(C(=O)CNC(=O)c2cccs2)C(C(=O)NCC2CCCO2)c2ccc(OC)c(OC)c2)cc1 (stereo not drawn)	?	?	-2%	·
Cc1cc(=O)n2[nH]cc(-c3ccccc3)c2n1	9.3µM*	1%	-3%	-21%
CC(=O)c1cccc(NC(=O)CCN2C(=O)C3C4CCC(C4)C3C2=O)c1 (stereo not drawn)	?	19%	11%	3%
O=S(=O)(NCc1csc(-c2cccnc2)n1)c1ccc2c(c1)OCCO2	2.9µM*	-3%	9%	3%
Fc1ccc(Oc2nc(-c3ccccc3)nnc2C(F)(F)F)cc1	-6%	1%	?	-2%
Cc1ccc(N2C(=O)NC(=O)/C(=C/C=C/c3ccco3)C2=O)cc1	0%	7%	-14%	?
Cc1ccc(CNC(=O)c2ccc(N3Cc4ccccc4Oc4ncccc43)s2)cc1	·	·	·	0%
O=C(CN(CC1CCCO1)C(=O)CCC(=O)Nc1nccs1)NCC1CCCO1 (stereo not drawn)	13µM*	0%	-2%	6%
Cc1c(Cl)cccc1NC(CC(=O)c1ccccc1)C(=O)O (stereo not drawn)	55%	19%	-17%	1µM*
SMILES	Pf growth 96h	Pf growth 48h	SARS PLpro yeast	Sm TGR inh
COc1ccc(/C=C/C(=O)c2cc(Br)ccc2OC(=O)c2ccco2)cc1OC	20%	12µM*	-6%	-33%
O=c1c2ccccc2c(-c2ccc(O)cc2)nn1-c1cccc(C(F)(F)F)c1	?	9.3µM*	-88%	-6%
CNS(=O)(=O)c1cn(CC(=O)Nc2cccc(OC)c2)cc1S(=O)(=O)NC	·	·	·	2%
CCOC(=O)C1=C(C)n2c(s/c(=C3\C(=O)Nc4ccccc43)c2=O)=NC1c1ccc(OC)cc1 (stereo not drawn)	-16%	-7%	2%	25µM*
CC/C(=N/NS(=O)(=O)c1ccc(Cl)cc1)c1ccc(O)cc1	29%	14%	-3%	-22%
CC1C[N+](=C2C=C(N3CCOCC3)CC(C)(C)C2)CC(C)O1 (stereo not drawn)	12µM*	?	7%	3%
O=c1cc(CSc2nnc(NC3CCCCC3)s2)nc2sccn12	?	?	1%	-5%
NNC(=O)COc1ccc2oc3c(c2c1)CCCC3	-18%	10%	-12%	-13%
CCCOC(=O)c1c(NC(=O)c2nc3ncccn3n2)sc(C(=O)OCC)c1C	·	·	·	20%
Cc1ccc(-c2nn(-c3ccccc3)cc2/C=C(\C#N)c2cccc(C#N)c2)o1	·	12µM*	-1%	50µM*
COc1ccc(C[C@H]2CN3C(=NC[C@@H]3C(C)C)N2CCNC(=O)c2ccc(C)c(Br)c2)cc1	2.1µM*	?	-1%	?
CN(C)S(=O)(=O)c1ccc(C(=O)Nc2ccccc2F)cc1	·	11%	-3%	1%
COC(=O)c1c(-c2cccs2)csc1NC(=O)c1ccc(C(C)(C)C)cc1	·	·	·	0%
COc1ccc(CNC(=O)c2cc(-c3ccc(OC)c(OC)c3)nc3n[nH]c(-c4ccc(C)cc4)c23)cc1	·	·	·	8%
CCN1CCN(c2ccc(S(=O)(=O)N3CCCCC3)cc2NC(=O)c2ccc(F)cc2)CC1	9.3µM*	?	-12%	-5%
COc1ccc(Cl)cc1NC(=O)C(C)N1CCN(c2ccccn2)CC1 (stereo not drawn)	0%	0%	-4%	8%
Cc1cc(O)c(C(C)C)cc1C1(c2cc(C(C)C)c(O)cc2C)OC(=O)c2ccccc21	1.2µM*	2.1µM*	2%	13%
CC1CCc2c(sc3nc(CN4CCOCC4)nc(N4CCc5ccccc5C4)c23)C1 (stereo not drawn)	4.7µM*	13µM*	-12%	-18%
Cc1ccc(N2C(=O)N3[C@H](c4ccc(Cl)cc4)[C@@H]4C(=O)N(C5CCCCC5)C(=O)[C@@H]4[C@]3(Cc3ccccc3)C2=O)cc1	3.7µM*	?	-1%	10%
O=C1CN(CC(=O)N2CCCCC2)c2ccccc2O1	?	47%	-25%	11µM*
COc1ccccc1N(C)S(=O)(=O)c1ccc(C(=O)O)cc1	-4%	13%	-4%	6%
CC(C)c1ccccc1NC(=O)C(Cc1c[nH]c2ccccc12)NC(=O)OC(C)(C)C (stereo not drawn)	·	·	·	11%
Nc1nc2nc(-c3cccs3)cc(C(F)(F)F)n2n1	-24%	10%	-1%	·
CN1CCCC(CN2c3ccccc3Sc3ccccc32)C1 (stereo not drawn)	?	?	-8%	-2%
CCc1ccc(-c2nc(CS(=O)CC(=O)NCc3ccc4c(c3)OCO4)c(C)o2)cc1 (stereo not drawn)	?	28%	?	10µM*
SMILES	Pf growth 96h	Pf growth 48h	SARS PLpro yeast	Sm TGR inh
CCNc1nc(N2CCCC2)nc(N2CCCC2)n1	5%	12µM*	-1%	·
O=C(c1ccc2c(c1)N(Cc1cccc(Cl)c1)C(=O)c1ccccc1S2=O)N1CCN(c2cccc(C(F)(F)F)c2)CC1 (stereo not drawn)	·	·	·	1%
O=C(c1ccc2c(c1)N(Cc1ccc(F)cc1)C(=O)c1ccccc1S2(=O)=O)N1CCCCCC1	·	·	·	-13%
CCN(CC)S(=O)(=O)c1cccc(NC(=S)NC(=O)/C=C/c2ccc(S(=O)(=O)N3CCOCC3)cc2)c1	4.7µM*	?	2%	-8%
O=C(c1cnn2c(C(F)(F)F)cc(-c3ccccc3)nc12)N1CCCc2ccccc21	·	-10%	-2%	2%
COc1ccc(Cl)cc1NC(=O)c1nn(C)c2c1CS(=O)(=O)c1ccccc1-2	·	·	·	0%
